# Source: the supplement of paper PMC10338343
# ± gives the standard deviation.
# Tested on: MILI (PIWIL2) piRISC loaded with L1MC piRNA (26 nt)
# Test: pre-steady-state target cleavage rate (min^-1); guide: L1MC piRNA 5'p-UAACUAAAUACUAUGCAAGCUGUAGG; MIWI and MILI are mouse PIWI proteins and EfPiwi is from a freshwater sponge; tags in brackets are library labels; higher = faster piRNA-guided slicing of the target
# Conditions: auxiliary factor: 500 nM mouse GTSF1
# Procedure, shortened: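 A burst-and-steady-state fit was used to obtain the pre-steady-state cleavage rate. The input data were sequencing reads of uncleaved targets, normalised to depth and to weakly complementary targets, from a […] transcribed, DNA-blocked target RNA library mixed with 1 nM active affinity-purified piRISC holding one synthetic guide, with or without 500 nM GTSF1 partner protein, in HEPES–potassium acetate buffer at 33 °C for 0–8 or 0–960 min. Three trials were pooled and k3 was capped at 0.0001 min^-1.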
# 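Further: 1 nM active piRISC with 0.1 nM target library at 33 °C single turnover.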
row,Sequence,pre-steady-state target cleavage rate
1,UCCUGCUACACGAUGCAUAGUAUUUAGAAA,0.183 ± 0.042
2,UCCUGCUACACCUUGCAUAGUAUAUAGUUA,0.18 ± 0.037
3,UCCUGGAUGUCCUUGCAUAGUUAAUAGUUA,0.00959 ± 0.0043
4,UCCUGGAUCACCUUGCAUAGUAUUUUGUUA,0.11 ± 0.027
5,UCCUGGAUGAGCUUGCAUAGUCAUUUAGUUA,0.00477 ± 0.0039
6,UCCUGGAUGUCCUUGCAUAGUUUAUAGUUA,0.0111 ± 0.006
7,UCCUGGAUGUCCUUGCAUACUAUUUUGUUA,0.00525 ± 0.0044
8,UCCUGCUACAGCAACCAUAGUAUUUAGUUA,0.305 ± 0.04
9,UCCUGGAUCUGCUUGCAUAGUAUUUAGAAA,0.0794 ± 0.019
10,UCCUGGAUGUCCUUGCAUUGUAUUUACUUA,0.0534 ± 0.012
11,UCCUGGAUCAGCUUCGAUAGUAUUUAGUAA,0.158 ± 0.016
12,UCCUGGAUGUGCUUGCAUAGUUAAUAGUUA,0.00482 ± 0.0042
13,UCCUCCUACAGCUUGCUAAGUAUUUUCAAA,0.0625 ± 0.017
14,UCCUGGAUGAGCUUGCAUAGUUUAUAGUUA,0.0127 ± 0.0052
15,UCCUCCUAGUCCUUGCAUAGUAUUUUCAAA,0.0344 ± 0.013
16,UCCUGGAUGACCUUGCAUAGUAUUUUGUUA,0.0852 ± 0.023
17,UCCUGGAUGAGCUUGCAUUAGUAUUUAGUUA,0.00494 ± 0.0045

row,Sequence,pre-steady-state target cleavage rate
1,UCCUGCUACACGUUGCAUAGUAUUUUCAAA,0.00757 ± 0.0052
2,UCCUGGAUGUCGAACCAUAGUAUUUAGCUUA,< 0.0001
3,UCCUGGAUCAGGAAGCAUAGUAUUUACAAA,0.00413 ± 0.0036
4,UCCUGCUACAGCUUGCAUAGUAUAAUCAAA,0.0335 ± 0.013
5,UCCUGGUACAGCUUGCAAUGUAUUUAGUAA,0.0576 ± 0.013
6,UCCUGGAACAGCUUGCAUAGUAUUAACAAA,0.104 ± 0.029
7,UCCUGGAUGUGCUUGCAUAGAAUAUAGUUA,0.00814 ± 0.0043
8,UCCUGGAUGUGCAACCAUAGUAUUUAGUUA,0.0128 ± 0.0042
9,UCCUGGAUCAGCUUGCAUAGUAUUUUCUAA,0.0634 ± 0.017
10,UCCUGGUACAGCUUGCAUAAGUAUUUAGUUA,0.00838 ± 0.0052
11,UCCUGGAUGUCCUUCCAUAGUAUUUAGUAA,0.0112 ± 0.0045
12,UCCUGGAUGUGCUUGGAUACUAUUUAGUUA,0.0156 ± 0.0061
13,UCCUGGAUGAGCUUGCAUUGUAUUUACUUA,0.031 ± 0.012
14,UCCUGGAACAGCUUGGAUAGUAUUUAGAUA,0.137 ± 0.024
15,UCCUGGAUGUCCUUGCAUAGUAAUUAGUAA,0.0241 ± 0.0076
16,UCCUCCUACACGAUGCAUAGUAUUUUCAAA,0.0649 ± 0.017
17,UCCUCCUACAGCUUGCAAAGUAUUUACAAA,0.0935 ± 0.021

# Same assay, conditions: auxiliary factor: none (no GTSF1)
row,Sequence,pre-steady-state target cleavage rate
1,UCCUGGAUGUCGAACGUAUGAUAUUAGUUA,< 0.0001
2,UCCUGGAUGUCGAACGUUAGUAAUUAGUUA,< 0.0001
3,UCCUGGAUGUCGAAGCAUAGUAUUAUCUUA,< 0.0001
4,UCCUGGAUGUCGAACGUAAGAUAUUUAGUUA,< 0.0001
5,UCCUGGAUGUCGAACGUUAGUAAUUUGUUA,< 0.0001
6,UCCUGGAUGUCGAACGUUAGUAUAUUGUUA,< 0.0001
